# PubChem BioAssay (Tox21)
# Records with an inconclusive call do not appear. A number with no mark means an inactive call. Calls of active or inactive are those of the source. Calls follow the shape of the full dose curve.
# Molecular target: Thyrotropin receptor (Homo sapiens) (UniProt P16473)
# Assay: qHTS assay to identify small molecule antagonists of the thyroid stimulating hormone receptor (TSHR) signaling pathway (AID 1259385); also: nearly all actives have a fitted effect of over 20% in size
# Settings: TSHR-HEK293 cAMP HTRF, TSH-stimulated antagonist mode; series mostly up to 92.4 µM; activity change, negative = inhibition: at the top concentration
# Excerpt: U.S. Tox21 Program National Center for Advancing Translational Sciences [NCATS] NIH Chemical Genomics Center [NCGC] U.S. Environmental Protection Agency [EPA] National Institutes of Environmental Health Sciences [NIEHS] National Toxicology Program [NTP] U.S. Food and Drug Administration [FDA] Tox21 Assay Overview: TSHR is the receptor for thyrotropin (thyroid stimulating hormone or TSH), a member of the glycoprotein hormone family. TSH is released by the anterior pituitary gland and is the main regulator of thyroid gland growth and development. Upon binding circulating thyrotropin, a G-protein signal cascade activates adenylyl cyclase and […] cAMP concentration is increased. cAMP is a key second messenger involved extensively in cellular signal transduction pathways associated with the majority of G-protein coupled receptors (GPCRs). The activation of these GPCRs by neurotransmitters, lipids, nucleotides, peptides and hormones results in the activation or the inhibition of plasma membrane-bound adenylate cyclase through heterotrimeric G-proteins. A cell-based TSHR assay can be used to screen chemical compounds that modulate TSHR either in agonist or antagonist mode.
# Tox21 Assay Protocol Summary: TSHR-Hek293 cells were dispensed at 800 cells/4uL/well in 1536-well white plates using a Multidrop dispenser. After the assay plates were incubated at a 37C/5% CO2 incubator for 18 hrs, 23 nL of compounds dissolved in DMSO, positive controls or DMSO only was transferred to the assay plate by a pin tool, followed by 1 ul medium containing Ro20-1724. For the antagonist mode screening, 1 uL of TSH was added on the top of the cell/compound mixtures to achieve a final agonist concentration of 1.5 ng/mL. After 30 min of incubation at room temperature, 2.5 ul/well of cAMP-d2 and 2.5 ul/well of anti-cAMP-cryptate were added respectively into the assay plates using a Flying Reagent Dispenser. The plates were incubated at room temperature for 1 hr. The fluorescence intensity in the plates was measured using an Envision plate reader. Each test compound was measured at 15 concentrations and in triplicates.
# % is scaled to controls: 0 for no effect and ±100 for the full control effect; potency is read from the fitted curve at half-maximal effect.
# Chain of Thyrotropin receptor (Homo sapiens) (P16473 whole entry, looked up): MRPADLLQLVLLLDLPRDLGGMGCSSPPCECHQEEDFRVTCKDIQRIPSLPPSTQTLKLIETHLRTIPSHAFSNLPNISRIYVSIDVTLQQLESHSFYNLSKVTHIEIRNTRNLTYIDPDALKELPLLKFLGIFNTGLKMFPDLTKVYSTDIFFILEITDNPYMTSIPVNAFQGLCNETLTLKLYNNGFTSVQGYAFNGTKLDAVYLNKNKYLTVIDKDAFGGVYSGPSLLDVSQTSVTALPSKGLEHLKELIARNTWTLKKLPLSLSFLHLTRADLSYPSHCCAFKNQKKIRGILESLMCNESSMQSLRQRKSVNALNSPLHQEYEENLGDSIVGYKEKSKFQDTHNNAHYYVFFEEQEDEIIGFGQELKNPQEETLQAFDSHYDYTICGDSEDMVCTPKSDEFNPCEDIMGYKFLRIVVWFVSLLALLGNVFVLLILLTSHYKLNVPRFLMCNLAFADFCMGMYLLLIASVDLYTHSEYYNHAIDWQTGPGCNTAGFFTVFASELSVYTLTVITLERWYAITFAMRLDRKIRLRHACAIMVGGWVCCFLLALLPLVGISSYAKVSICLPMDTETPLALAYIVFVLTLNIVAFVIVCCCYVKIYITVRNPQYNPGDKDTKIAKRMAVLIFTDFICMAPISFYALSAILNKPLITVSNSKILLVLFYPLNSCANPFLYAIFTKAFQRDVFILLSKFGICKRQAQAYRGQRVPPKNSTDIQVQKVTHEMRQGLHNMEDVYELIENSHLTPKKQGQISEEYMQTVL
Structure (SMILES),"activity change, negative = inhibition",Potency
ClCc1ccccc1CCl,0.518%,
CCOCCOC(C)=O,-2.08%,
CCOP(=S)(OCC)SCS(=O)(=O)CC,2.01%,
Oc1cc(Cl)c(Cl)c(Cl)c1,-8.48%,
CN(CCCC(=O)c1cccnc1)N=O,1.36%,
CS(=O)(=O)c1ccc(C(=O)C2C(=O)CCCC2=O)c([N+](=O)[O-])c1,-0.139%,
CC1(C)C(/C=C(\Cl)C(F)(F)F)C1C(=O)OC(C#N)c1cccc(Oc2ccccc2)c1 (stereo not given),4.38%,
N#CCCC(Br)(C#N)CBr (stereo not given),,54.5 µM (active)
CC(C)(C)C(O)C(Oc1ccc(-c2ccccc2)cc1)n1cncn1 (stereo not given),2.55%,
[Cl][Sb]([Cl])[Cl],0.0314%,
c1cc[c]([Sb]([c]2ccccc2)[c]2ccccc2)cc1,-7.2%,
CC(C)CCCCCCCOP(=O)(Oc1ccccc1)Oc1ccccc1,0.522%,
CC(C)OS(C)(=O)=O,1.84%,
Cc1ccc(CCl)cc1,1.42%,
CCCOCC(=Nc1ccc(Cl)cc1C(F)(F)F)n1ccnc1,1.66%,
c1ccc2c(c1)OCC(C1=NCCN1)O2 (stereo not given),0.429% [at 42.5 µM],
N#CNC#N,-4.82%,
COc1cc(N)c(Cl)cc1C(=O)NC1CN2CCC1CC2 (stereo not given),-0.598% [at 42.5 µM],
O=[N+]([O-])c1cc(C(F)(F)F)c(Cl)c([N+](=O)[O-])c1Cl,,61.1 µM (active)
O=[N+]([O-])c1cc(Cl)ccc1Cl,1.01%,

Structure (SMILES),"activity change, negative = inhibition",Potency
O=c1[nH]c2ccccc2n1C1CCN(CCCC(c2ccc(F)cc2)c2ccc(F)cc2)CC1,-8.02%,
O=C(CCl)Nc1ccccc1,0.13%,
O=c1[nH]c2ccccc2n1CCCN1CCC(n2c(=O)[nH]c3cc(Cl)ccc32)CC1,,29.8 µM (active)
CC(C)(O)c1cnn2c(-c3ccc(F)c(-c4c(F)cccc4C#N)c3)cnc2n1,-2.63%,
C[As+](C)(C)CC(=O)[O-],-12%,
Clc1ccc(-c2ccc(Cl)c(Cl)c2Cl)c(Cl)c1Cl,,58.2 µM (active)
C[CH2][Hg][N]1C(=O)C2C(C1=O)C1(Cl)C(Cl)=C(Cl)C2(Cl)C1(Cl)Cl (stereo not given),,14.6 µM (active)
CC(C)OC(=O)C(O)(c1ccc(Cl)cc1)c1ccc(Cl)cc1,7.59%,
C[C@@H]1CC[C@@]2(OC1)O[C@H]1[C@@H](O)[C@H]3[C@@H]4CC[C@H]5C[C@@H](O[C@@H]6O[C@H](CO)[C@H](O[C@@H]7O[C@H](CO)[C@@H](O)[C@H](O[C@@H]8OC[C@@H](O)[C@H](O)[C@H]8O)[C@H]7O[C@@H]7O[C@H](CO)[C@@H](O)[C@H](O[C@@H]8O[C@H](CO)[C@@H](O)[C@H](O)[C@H]8O)[C@H]7O)[C@H](O)[C@H]6O)[C@H](O)C[C@]5(C)[C@H]4CC[C@]3(C)[C@H]1[C@@H]2C,,4.59 µM (active)
COP(N)(=S)OC,1.92%,
O=C(CBr)c1ccc(O)cc1,-0.499%,
N#C/C=C/C#N,7.18%,
CCc1ccccc1C,-0.618%,
Nc1ccccc1C(=O)Oc1ccc2ccccc2c1,-0.977%,
SCc1ccco1,-3.63%,
COCC(=O)N(c1c(C)cccc1C)[C@H](C)C(=O)OC,6.39%,
CCCCCCCCCCCCCCCC[N+](C)(C)C,,inactive
CC(c1ccc(O)cc1)c1ccc(O)cc1,,inactive
CC(C)(COCC1CO1)COCC1CO1 (stereo not given),-3.36%,
CC1CCC(C(C)C)C(OC(=O)c2ccccc2N)C1 (stereo not given),,60.3 µM (active)
